The list is not random: actives were taken first. Their share in the collection is about 32%.
CYP2C9 inh: blockers of cytochrome P450 2C9 activity – biochemical, luminescence, ADME assay, primary screen | P11712 | CYP2C9 Supersomes, luciferin-H conversion | inhibition, % at 5 µM | 20% of 96,000 active | AID 777, 2007;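 active means blocking of liver enzyme CYP2C9 beyond about 50% at 5 µM, limit read from the data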
Target sequence (P11712 whole entry, looked up): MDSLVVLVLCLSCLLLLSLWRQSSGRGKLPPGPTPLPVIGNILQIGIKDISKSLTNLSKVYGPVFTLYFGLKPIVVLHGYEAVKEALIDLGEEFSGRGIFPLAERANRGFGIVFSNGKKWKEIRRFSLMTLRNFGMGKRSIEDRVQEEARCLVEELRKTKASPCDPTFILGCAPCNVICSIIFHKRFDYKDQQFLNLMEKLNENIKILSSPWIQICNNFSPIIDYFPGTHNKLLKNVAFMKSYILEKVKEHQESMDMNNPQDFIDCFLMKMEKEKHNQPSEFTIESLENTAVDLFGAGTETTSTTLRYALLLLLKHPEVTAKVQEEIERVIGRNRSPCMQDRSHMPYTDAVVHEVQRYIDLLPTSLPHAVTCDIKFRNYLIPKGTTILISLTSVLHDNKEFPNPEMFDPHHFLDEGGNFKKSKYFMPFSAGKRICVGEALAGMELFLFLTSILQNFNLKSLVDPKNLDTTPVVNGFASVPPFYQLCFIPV
CYP2C9 activ: human CYP2C9 activators, primary screen, biochemical, luminescence; 1.4% of 96,000 active; AID 1024, 2008; Cytochrome P450 2C9 (Homo sapiens), P11712; recombinant CYP2C9, luciferin-H conversion; active compounds read high; factor 1 = untreated enzyme, 0 = blocked; activation factor at 5 µM;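 active means activation factor of 2 or more for CYP2C9 at a 5 µM dose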;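 further: 0 = sulfaphenazole-blocked wells and 1 = vehicle-only wells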
PostGolgi ctrl: growth inhibition of yeast control strain, primary screen, counter-screen for post-Golgi transport modulator project; efflux-deficient yeast background strain, growth absorbance A615, 16 h; inhibition, % at 10 µM; 5% of 98,000 active; AID 738, 2007
CYP2C19 inh: blockers of cytochrome P450 2C19 activity – biochemical, luminescence, ADME assay, primary screen. P33261. CYP2C19 Supersomes, luciferin-H EGE luminescence, 30 min. inhibition, % at 5 µM. 21% of 96,000 active. AID 778, 2007;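 active means CYP2C19 inhibition above a set limit at 5 µM in the primary screen, cut at about 50% in these data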;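 further: plate controls were negative control wells for no effect and 2.5 mM tranylcypromine positive control for full effect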
CYP2C19 activ: human CYP2C19 activators, primary screen, biochemical, luminescence | Cytochrome P450 2C19 (Homo sapiens), P33261 | recombinant CYP2C19, luciferin-H EGE luminescence; active compounds read high; 0 = fully inhibited enzyme, 1 = untreated enzyme | activation factor at 5 µM | 96,000 tested, under 10 active;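 active means activation factor of at least 2 at 5 µM in the primary screen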;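 further: 0 = wells with 2.5 mM tranylcypromine and 1 = vehicle-only wells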
PostGolgi yeast: phenotypic screen on post-Golgi transport, primary screen. 0.9% of 98,000 active. post-Golgi transport phenotypic cell assay. inhibition, % at 10 µM;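 further: yeast cells grown in 1536-well plates; yeast grown about 18 h at 30C before absorbance read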
Starred values were filed as active, the others as inactive. Unless noted, no stated cut-off is given here; in the data, active means inhibition above about 30%; inactive means the rest.

What do the screens show for `Cc1c(CCO)c(=O)n(-c2ccccc2)n1S(=O)(=O)c1c(Cl)cc(Cl)cc1Cl`?
CYP2C9 inh: 36; CYP2C9 activ: 0.6; PostGolgi ctrl: 17; CYP2C19 inh: 57*; CYP2C19 activ: 0.4; PostGolgi yeast: 0

Results for COC(=O)c1ccc(CSc2nc3ccccc3c(=O)n2-c2ccc(OC)c(OC)c2)o1 ?
CYP2C9 inh: 96*; CYP2C9 activ: 0; PostGolgi ctrl: 9; CYP2C19 inh: 94*; CYP2C19 activ: 0.1; PostGolgi yeast: -2

How did Cc1csc(SCC(=O)O)n1 do in these assays?
CYP2C9 inh: 3; CYP2C9 activ: 1; PostGolgi ctrl: 11; CYP2C19 inh: 4; CYP2C19 activ: 1; PostGolgi yeast: 1

What do the screens show for `O=C1NC(c2cccs2)Nc2sc3c(c21)CCCC3` (configuration not stated)?
CYP2C9 inh: 60*; CYP2C9 activ: 0.4; PostGolgi ctrl: 9; CYP2C19 inh: -14; CYP2C19 activ: 1.1; PostGolgi yeast: 0

What do the screens show for `CSCC[C@H](NC(=O)OC(C)(C)C)C(=O)N/N=C/c1c(C)[nH]c(=O)[nH]c1=O`?
CYP2C9 inh: 10; CYP2C9 activ: 0.9; PostGolgi ctrl: -3; CYP2C19 inh: 15; CYP2C19 activ: 0.8; PostGolgi yeast: 10

Results for Cc1nc2cc(S(=O)(=O)N(C)C)ccc2n1-c1ccccc1 ?
CYP2C9 inh: 25; CYP2C9 activ: 0.7; CYP2C19 inh: 81*; CYP2C19 activ: 0.2

What do the screens show for `Cc1onc(-c2c(F)cccc2Cl)c1C(=O)NCC1COc2ccccc2O1` (configuration not stated)?
CYP2C9 inh: 59*; CYP2C9 activ: 0.4; PostGolgi ctrl: 37*; CYP2C19 inh: 70*; CYP2C19 activ: 0.3; PostGolgi yeast: 5

Results for CC(=O)NC(=S)Nc1ccc(NC(=O)COc2ccc(Cl)cc2)cc1 ?
CYP2C9 inh: -10; CYP2C9 activ: 1.1; PostGolgi ctrl: -1; CYP2C19 inh: 8; CYP2C19 activ: 0.9; PostGolgi yeast: 4

What do the screens show for `COc1cc(NS(=O)(=O)c2ccc(OC)c(C)c2C)c(OC)cc1Cl`?
CYP2C9 inh: 99*; CYP2C9 activ: 0; PostGolgi ctrl: 36*; CYP2C19 inh: 99*; CYP2C19 activ: 0; PostGolgi yeast: -5

How did COC(=O)c1cc(-c2c(C)nn(-c3ccccc3)c2C)n[nH]1 do in these assays?
CYP2C9 inh: -5; CYP2C9 activ: 1; PostGolgi ctrl: 17; CYP2C19 inh: -5; CYP2C19 activ: 1.1; PostGolgi yeast: -4

Results for COc1cccc(C(=O)Nc2ccccc2N2CCOCC2)c1 ?
CYP2C9 inh: 53*; CYP2C9 activ: 0.5; PostGolgi ctrl: 9; CYP2C19 inh: 62*; CYP2C19 activ: 0.4; PostGolgi yeast: -4

Results for O=c1c2ccccc2ncn1CCCOc1ccccc1[N+](=O)[O-] ?
CYP2C9 inh: 42; CYP2C9 activ: 0.6; PostGolgi ctrl: 8; CYP2C19 inh: 52*; CYP2C19 activ: 0.5; PostGolgi yeast: -4

How did O=C(Nc1nnc(CC(=O)N2CCOCC2)s1)C1COc2ccccc2O1 (configuration not stated) do in these assays?
CYP2C9 inh: -25; CYP2C9 activ: 1.2; PostGolgi ctrl: 0; CYP2C19 inh: -22; CYP2C19 activ: 1.2; PostGolgi yeast: 5

Results for COC(=O)c1cc(=O)n(Cc2ccc3c(c2)OCO3)c(=Nc2ccc(F)c(Cl)c2)s1 ?
CYP2C9 inh: 57*; CYP2C9 activ: 0.4; PostGolgi ctrl: 0; CYP2C19 inh: 11; CYP2C19 activ: 0.9; PostGolgi yeast: -17

How did Cc1cc(C)n(-c2nc3ccccc3nc2N2CCN(S(=O)(=O)c3ccc4ccccc4c3)CC2)n1 do in these assays?
CYP2C9 inh: 50; CYP2C9 activ: 0.5; PostGolgi ctrl: 27; CYP2C19 inh: 33; CYP2C19 activ: 0.7; PostGolgi yeast: -3

How did O=C(O)c1cc(O)ccc1-c1ccc(O)cc1 do in these assays?
CYP2C9 inh: -19; CYP2C9 activ: 1.2; PostGolgi ctrl: -2; CYP2C19 inh: 11; CYP2C19 activ: 0.9; PostGolgi yeast: -4
